A number with no mark means an inactive call. Records with an inconclusive call do not appear. Calls of active or inactive are those of the source. Unless noted, the call rests on the fitted dose curve; in most records, active means well fitted activation curve with a large enough effect in the main read-out, with a control signal flat (not every such curve was filed as active); inconclusive means small, poorly fitted or top-dose-only effect, or effect the other way, or a change in a side signal; inactive means flat fitted curve, though single readings scatter.
Each molecule was assayed against 3',5'-cyclic-AMP phosphodiesterase 4B (Homo sapiens) (UniProt Q07343) (assay: qHTS Assay for Inhibitors of PDE-IV (AID 607; further: potency means the concentration at half of the fitted maximal effect; on activation (PDE inhibition): % of control where 0% means no effect)). Settings: HEK293 ACTOne CNG channel cells, membrane potential fluorescence; series mostly up to 22.9 µM; activation (PDE inhibition): at the top concentration.
Chain of 3',5'-cyclic-AMP phosphodiesterase 4B (Homo sapiens) (Q07343 whole entry, looked up): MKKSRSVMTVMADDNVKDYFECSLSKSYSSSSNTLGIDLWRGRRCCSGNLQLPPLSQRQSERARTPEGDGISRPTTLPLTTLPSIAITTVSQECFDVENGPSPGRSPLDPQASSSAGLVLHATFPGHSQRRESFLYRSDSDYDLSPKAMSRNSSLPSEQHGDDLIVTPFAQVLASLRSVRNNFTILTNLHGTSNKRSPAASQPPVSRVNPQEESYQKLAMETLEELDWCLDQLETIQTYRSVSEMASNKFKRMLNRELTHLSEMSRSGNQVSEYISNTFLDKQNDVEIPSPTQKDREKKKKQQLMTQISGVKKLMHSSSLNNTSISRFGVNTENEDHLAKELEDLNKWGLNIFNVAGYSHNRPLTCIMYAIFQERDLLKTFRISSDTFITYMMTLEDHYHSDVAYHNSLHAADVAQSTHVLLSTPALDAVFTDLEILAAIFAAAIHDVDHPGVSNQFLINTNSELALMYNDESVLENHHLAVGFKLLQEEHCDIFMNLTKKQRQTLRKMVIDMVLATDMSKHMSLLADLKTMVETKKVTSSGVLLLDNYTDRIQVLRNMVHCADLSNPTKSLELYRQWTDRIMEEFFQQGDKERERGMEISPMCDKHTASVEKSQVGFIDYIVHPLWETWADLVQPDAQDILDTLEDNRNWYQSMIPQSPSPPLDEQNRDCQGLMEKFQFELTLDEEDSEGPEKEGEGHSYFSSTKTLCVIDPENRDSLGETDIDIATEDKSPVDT
How it was run: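 The readout is membrane depolarisation from a cAMP-sensing CNG channel, detected with a potential dye at ex 535/em 590. Cells were HEK293-derived (endogenous PDE-IV) at 1000 cells/well, titrated up to 22.9 uM final.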
`CC(N)=O` was tested, and the “activation (PDE inhibition)” value was -15%.
For `CCCCCCC/C=C\CCCCCCCCC(=O)O`, the “activation (PDE inhibition)” value was 2.13%.
With `CCCc1c(OCCCOc2ccc(OCC(=O)O)cc2)ccc(C(C)=O)c1O` the “activation (PDE inhibition)” value was 3.05%.
With `CCCn1c(=O)c(C)cn2nc(N)nc12` the Potency was 151 nM (active).
For `NCCCNCCCCNCCCN`, the Potency was “inactive”.
`COc1cc(/C=C(\C#N)C(=O)c2ccc(O)c(O)c2)cc(I)c1O` was tested, and the “activation (PDE inhibition)” value was 6.59%.
With `COc1ccc(C(=O)NCc2cccnc2)cc1C(=O)NCc1cccnc1` the Potency was “inactive”.
For `O=C(O)c1cc(=O)cc(C(=O)O)[nH]1`, the “activation (PDE inhibition)” value was -4.38%.
In the case of `Cc1nc(N=Nc2ccc(C(=O)O)cc2)c(COP(=O)(O)O)c(C=O)c1O`, the “activation (PDE inhibition)” value is reported as 4.54%.
With `CC(C)NC[C@H](O)COc1cccc2ccccc12` the “activation (PDE inhibition)” value was -8.3%.
With `CCCOC(=O)c1c(-c2ccccc2)nc(CC)c(C(=O)SCC)c1CCC` the “activation (PDE inhibition)” value was -17.4%.
For `O=c1[nH]c(=S)[nH]c(-c2ccccc2)c1Cc1c(O)ccc2ccccc12`, the “activation (PDE inhibition)” value was -5.01%.
With `Cn1ccnc1` the “activation (PDE inhibition)” value was -2.58%.
In the case of `N=C(N)c1ccccc1`, the “activation (PDE inhibition)” value is reported as -0.455%.
In the case of `COc1ccccc1N1CCN(CCN(C(=O)c2ccc(F)cc2)c2ccccn2)CC1`, the “activation (PDE inhibition)” value is reported as 5.12%.
For `N[C@@H](Cc1c[nH]c2ccccc12)C(=O)O`, the “activation (PDE inhibition)” value was 0.194%.
For `C/C(=C\c1ccc(C(=O)O)cc1)c1ccc2c(c1)C(C)(C)CCC2(C)C`, the “activation (PDE inhibition)” value was -16.8%.
With `NCCNS(=O)(=O)c1cccc2c(Cl)cccc12` the “activation (PDE inhibition)” value was 12.4%.
With `CCCCCCCCCCCCCCSCC(=O)O` the “activation (PDE inhibition)” value was -6.05%.
With `C[N+](C)(C)CC=O` the “activation (PDE inhibition)” value was -4.41%.
For `N=C(N)c1ccc(OCCCCCOc2ccc(C(=N)N)cc2)cc1` (tested in a mixture with another compound), the “activation (PDE inhibition)” value was -9.31%.
For `CC(=O)NCCc1c[nH]c2ccc(O)cc12`, the “activation (PDE inhibition)” value was 0.877%.
`CC(=O)C(C)=O` was tested, and the “activation (PDE inhibition)” value was 0.044%.
For `Cc1nc2c(OCc3ccccc3)cccn2c1CC#N`, the Potency was “inactive”.
In the case of `CCC(=O)N1CCN(C(=O)c2ccccc2)CC1`, the “activation (PDE inhibition)” value is reported as 10.2%.
`CCN(CC)CCCCCCCCOC(=O)c1cc(OC)c(OC)c(OC)c1` was tested, and the “activation (PDE inhibition)” value was 15.6%.
With `C#CCn1c(=O)c2c(ncn2C)n(C)c1=O` the “activation (PDE inhibition)” value was -3.36%.
With `NS(=O)(=O)c1cccc2c1c([N+](=O)[O-])cc1nc(O)c(O)nc12` the Potency was “inactive”.
For `NCCCCN=C(N)N`, the “activation (PDE inhibition)” value was 10.5%.
`CC1CCN(CC[C@H]2CCCN2S(=O)(=O)c2cccc(O)c2)CC1` was tested, and the “activation (PDE inhibition)” value was -29.9%.
With `O=C(O)Cc1ccc(O)c(O)c1` the “activation (PDE inhibition)” value was -1.37%.
With `Nn1nnc2ccccc21` the “activation (PDE inhibition)” value was -0.285%.
In the case of `O=C(N[C@@H](Cc1ccccc1)C(=O)CCl)OCc1ccccc1`, the “activation (PDE inhibition)” value is reported as 41.6%.
With `CC[N+](CC)(CC)CC(=O)Nc1c(C)cccc1C` the “activation (PDE inhibition)” value was -11.4%.

These molecules were tested against Guanine nucleotide-binding protein G(i) subunit alpha-1 (Homo sapiens) (UniProt P63096) (assay: qHTS Assay for Inhibitors of RGS12 GoLoco Motif Activity (Green Fluorophore) (AID 879; active means well fitted curve in the direction sought with a large enough effect;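 further: 0% = labeled peptide with Gαi1 and full inhibition = labeled peptide alone without protein; negative values mean loss of peptide binding seen as reduced polarization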)). Settings: Galphai1/FITC-RGS12 GoLoco peptide, fluorescence polarization; series mostly up to 57.1 µM; activity, negative = inhibition: at the top concentration.
Chain of Guanine nucleotide-binding protein G(i) subunit alpha-1 (Homo sapiens) (P63096 whole entry, looked up): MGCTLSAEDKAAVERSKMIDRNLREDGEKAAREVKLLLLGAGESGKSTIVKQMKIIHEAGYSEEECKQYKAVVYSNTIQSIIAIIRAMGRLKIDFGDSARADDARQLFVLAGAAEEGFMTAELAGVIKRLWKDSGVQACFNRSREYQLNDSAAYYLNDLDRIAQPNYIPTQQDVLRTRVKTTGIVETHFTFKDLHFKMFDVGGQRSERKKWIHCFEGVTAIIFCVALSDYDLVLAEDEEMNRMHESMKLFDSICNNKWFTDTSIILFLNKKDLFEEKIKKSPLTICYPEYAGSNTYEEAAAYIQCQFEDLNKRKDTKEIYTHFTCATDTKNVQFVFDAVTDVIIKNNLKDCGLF
How it was run: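 A drop in FITC polarization marked displacement of the FITC-tagged RGS12 GoLoco peptide (10 nM) from Gαi1 (50 nM). Compounds were incubated 10 min at room temperature in Tris pH 7.5 buffer containing 150 mM NaCl, 0.1 mM GDP and 0.05% NP40; unlabeled peptide titration served as control.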
With `CC(N)=O` the “activity, negative = inhibition” value was 0.761%.
For `CCCCCCC/C=C\CCCCCCCCC(=O)O`, the “activity, negative = inhibition” value was -6.46%.
For `CCCc1c(OCCCOc2ccc(OCC(=O)O)cc2)ccc(C(C)=O)c1O`, the “activity, negative = inhibition” value was -8.48%.
For `NCCCNCCCCNCCCN`, the “activity, negative = inhibition” value was -9.18%.
With `COc1cc(/C=C(\C#N)C(=O)c2ccc(O)c(O)c2)cc(I)c1O` the “activity, negative = inhibition” value was 162%.
With `COc1ccc(C(=O)NCc2cccnc2)cc1C(=O)NCc1cccnc1` the “activity, negative = inhibition” value was -5.42%.
For `O=C(O)c1cc(=O)cc(C(=O)O)[nH]1`, the “activity, negative = inhibition” value was -8.52%.
With `CCCOC(=O)c1c(-c2ccccc2)nc(CC)c(C(=O)SCC)c1CCC` the “activity, negative = inhibition” value was -8.36%.
In the case of `Cn1ccnc1`, the “activity, negative = inhibition” value is reported as 6.17%.
In the case of `N=C(N)c1ccccc1`, the “activity, negative = inhibition” value is reported as -3.43%.
With `COc1ccccc1N1CCN(CCN(C(=O)c2ccc(F)cc2)c2ccccn2)CC1` the “activity, negative = inhibition” value was -21.4%.
`N[C@@H](Cc1c[nH]c2ccccc12)C(=O)O` was tested, and the “activity, negative = inhibition” value was -5.56%.
`C/C(=C\c1ccc(C(=O)O)cc1)c1ccc2c(c1)C(C)(C)CCC2(C)C` was tested, and the “activity, negative = inhibition” value was -19.7%.
With `NCCNS(=O)(=O)c1cccc2c(Cl)cccc12` the “activity, negative = inhibition” value was -10.2%.
With `NC(=O)c1ccccc1` the “activity, negative = inhibition” value was 3.04%.
With `CCCCCCCCCCCCCCSCC(=O)O` the “activity, negative = inhibition” value was -20.6%.
`C[N+](C)(C)CC=O` was tested, and the “activity, negative = inhibition” value was 4.53%.
In the case of `N=C(N)c1ccc(OCCCCCOc2ccc(C(=N)N)cc2)cc1` (tested in a mixture with another compound), the “activity, negative = inhibition” value is reported as -18.8%.
With `CC(=O)NCCc1c[nH]c2ccc(O)cc12` the “activity, negative = inhibition” value was -16.7%.
In the case of `CC(=O)C(C)=O`, the “activity, negative = inhibition” value is reported as -10.9%.
`Cc1nc2c(OCc3ccccc3)cccn2c1CC#N` was tested, and the “activity, negative = inhibition” value was -1.74%.
`CCC(=O)N1CCN(C(=O)c2ccccc2)CC1` was tested, and the “activity, negative = inhibition” value was -2.62%.
`CCN(CC)CCCCCCCCOC(=O)c1cc(OC)c(OC)c(OC)c1` was tested, and the “activity, negative = inhibition” value was 1.91%.
In the case of `C#CCn1c(=O)c2c(ncn2C)n(C)c1=O`, the “activity, negative = inhibition” value is reported as -15.3%.
With `NS(=O)(=O)c1cccc2c1c([N+](=O)[O-])cc1nc(O)c(O)nc12` the “activity, negative = inhibition” value was -18.4%.
For `NCCCCN=C(N)N`, the “activity, negative = inhibition” value was -4.79%.
For `Nn1nnc2ccccc21`, the “activity, negative = inhibition” value was -17.3%.
In the case of `O=C(N[C@@H](Cc1ccccc1)C(=O)CCl)OCc1ccccc1`, the “activity, negative = inhibition” value is reported as -6.34%.
`CC[N+](CC)(CC)CC(=O)Nc1c(C)cccc1C` was tested, and the “activity, negative = inhibition” value was -4.04%.

Reference: PubChem BioAssay (NCATS)
